For 73 molecules, activity change, negative = inhibition and Potency results are on record in PubChem BioAssay AID912 (National Center for Advancing Translational Sciences (NCATS), 2007).

Where “and” joins values, the source holds several entries; their conditions need not be identical. Equal entries are not always repeated. Hit rate of the full screen: of about 70,000 compounds, about 470 (0.67%) were called active. Entries that show only a call come without a potency. About 18% were inconclusive and are not listed. Only a selection was taken, and actives are over-represented in it overall. Values without a mark were called inactive. The call rests on the fitted dose curve.
Potency means the concentration at half of the fitted maximal effect.

The nature of this experiment: qHTS Assay for Anthrax Lethal Toxin Internalization. Further: nearly all actives have a fitted effect of over 50% in size. As to conditions: Cells, FRET ratio (460/530); series mostly up to 40 µM.
On to `CC(C)CC1(C(=O)NCc2ccccn2)C=CCN1C(=O)c1ccccc1` (stereo not drawn), for which the activity change, negative = inhibition result was “inactive”. Turning to `CC(=O)N1CCC2(CCCN(Cc3ccccc3)C2)CC1`, the activity change, negative = inhibition result is “inactive”.

As for `c1ccc2nc(C3=NCCN3)cnc2c1`, the activity change, negative = inhibition result was “inactive”. In the case of `S=c1c2[nH]cnc2ncn1CCSc1ncnc2nc[nH]c12`, the activity change, negative = inhibition was -7.68% [at 8 µM].

Take `COc1ncc2nc(-c3ccc(Cl)cc3)c(=O)n(C)c2n1`: the activity change, negative = inhibition result is “inactive”. In the case of `CCC[C@@H]1C[C@@]1(CCC)C(NS(=O)(=O)c1cccc2cccnc12)c1ccc(Cl)cc1` (stereo partly drawn), the activity change, negative = inhibition result is “inactive”. `CCCCCCCCCCCC(=O)O`: the activity change, negative = inhibition result is “inactive”. Take `COc1ccc2[nH]cc(CCNc3ncnc4ccc(-c5ccccc5CN(C)C)cc34)c2c1`: the activity change, negative = inhibition entry is “inactive”. Still for that read-out and setting: as for `C/C=C/C=C/C(=O)O`, the entry is “inactive”; as for `C[C@@H](N)[C@@H](C)Cc1ccccc1`, -3.08% [at 8 µM]. With `Cc1nc2cnc(N3CCNCC3)nc2n(CCc2ccccc2)c1=O`, the activity change, negative = inhibition entry was “inactive”. Regarding `CCCCCCCCCCCC(=O)O[C@H](CC(=O)O)C[N+](C)(C)C`, the activity change, negative = inhibition entry was “inactive”. Turning to `NS(=O)(=O)c1cc(C(=O)O)c(Cl)c([N+](=O)[O-])c1Cl`, the activity change, negative = inhibition is -7.65% [at 8 µM].

For `O=C(O)CS(=O)c1ccc2c3c(cccc13)C(=O)c1ccccc1-2` (stereo not drawn), the activity change, negative = inhibition was 1.15% [at 8 µM]. Regarding `CC1CN(Cc2nc3c(c(=O)n(C)c(=O)n3C)n2Cc2cccc(Cl)c2)CC(C)O1` (stereo not drawn), the activity change, negative = inhibition entry was “inactive”. As for `CCOC(=O)[C@]1(C(/C=C/c2ccco2)NC(=O)OC)CCCC1=O` (stereo partly drawn), the activity change, negative = inhibition is -10.5% [at 8 µM]. The same measure, in the same setting: as for `COCCn1c(=O)c(-c2cccs2)nc2cncnc21`, the entry is “inactive”; as for `C[C@H]1CC[C@H](C(=O)O)N[C@@H]1c1ccc(C#Cc2ccccc2)cc1`, 0.0911% [at 1.6 µM]. The same measure, in the same setting: the same measure for `COc1ccc2[nH]cc(CCNc3ncnc4ccc(-c5ccc(C(=O)N(C)C)cc5)cc34)c2c1`: “inactive”; for `CCCC[C@H]1C(=O)N(c2ccccc2)N(c2ccc(O)cc2)C1=O`: -4.13% [at 3.58 µM].

Regarding `CC(C)(C)[Si](OCC[C@@H]1C[C@@]1(C)[C@@H](NP(=O)(c1ccccc1)c1ccccc1)c1ccccc1)(c1ccccc1)c1ccccc1`, the activity change, negative = inhibition entry was “inactive”. On the same count and under the same terms, as for `CC(C)(C)c1ccc(OC2C=CC(C#Cc3ccccc3)OC2CO)cc1` (stereo not drawn), the figure is -3.38% [at 8 µM]; as for `COc1ccc2nccc(C(=O)O)c2c1`, -6.5% [at 3.58 µM]; as for `C[C@@H]1/C=C\CC(=O)OC[C@H]2O[C@@H](C=C[C@@H]2O)[C@H](C)/C=C\CC(=O)OC[C@H]2O[C@H]1C=C[C@@H]2O`, 0.461% [at 0.32 µM]. Still for that read-out and setting: the same measure for `C=CCOC(=O)c1ccccc1C(=O)OCC=C`: “inactive”. Take `COC(=O)C1(Cc2ccccc2)C=C2C(=C(C)C(=O)C2C)CN1` (stereo not drawn): the activity change, negative = inhibition entry was “inactive”. In the case of `Cn1c(=O)c(C(=O)Nc2ncccn2)c(O)c2ccccc21`, the activity change, negative = inhibition entry was “inactive”. On the same count and under the same terms, the same measure for `COC(=O)[C@@]1(Cc2ccc(F)cc2)[C@H]2c3cc(C(=O)N4CCCC4)n(C[C@H](O)CO)c3C[C@H]2CN1C(=O)c1ccccc1`: “inactive”; for `COc1cccc([C@H](O)Cn2cc(-c3ccc(CON=C(C)C)cc3)nn2)c1`: -1.91% [at 8 µM]; for `CO[C@@H]1COC(=O)C/C=C\[C@H](C)[C@@H](NS(=O)(=O)c2ccc(C)cc2)COC(=O)C/C=C\[C@@H]1C`: -10% [at 8 µM] and -6.83% [at 8 µM]. With `CSc1nc2ccc(S(=O)(=O)N3CCc4ccccc43)cc2s1`, the activity change, negative = inhibition entry is “inactive”. For `COC(=O)[C@H]1C[C@@H]1[C@H](NC(=O)Oc1ccc(F)cc1)c1ccccc1`, the activity change, negative = inhibition result is “inactive”. In the case of `CC(=O)N1CCC2(CCCN(Cc3ccc(C#N)cc3)C2)CC1`, the activity change, negative = inhibition result was “inactive”. Take `COc1ccc(Br)c2c1C[C@H](C(=O)O)CC2`: the activity change, negative = inhibition was -10.3% [at 8 µM]. For the molecule `CC(C)[C@@H](CC(=O)N[C@@H]1CCNC[C@H]1C(=O)N[C@H](CC(=O)N[C@@H](CCC(=O)O)CC(=O)O)Cc1ccccc1)NC(=O)C[C@H](CO)NC(=O)[C@@H]1CNCC[C@H]1N`, the activity change, negative = inhibition result was “inactive”.

With `N#Cc1nc(-c2ccc(OCc3ccccc3)cc2)oc1NCCCN1CCOCC1`, the Potency is 12.6 µM (active). As for `COc1ccccc1N1CCN(C[C@@H]2CN3C(=O)N(C)c4ccccc4C3=N2)CC1`, the activity change, negative = inhibition entry is “inactive”. With `CC(=O)N1[C@H](C)C=C[C@]1(Cc1ccccc1)C(=O)NCc1ccccn1`, the activity change, negative = inhibition entry is “inactive”. On the same count and under the same terms, as for `CCOC(=O)c1sc(NC(=O)C(CC)Sc2nccn2C)nc1C` (stereo not drawn), the entry is “inactive”.

For the molecule `COc1ccc(-c2oc3cc(OC)ccc3c2C(=O)c2ccc(C#N)cc2)cc1`, the activity change, negative = inhibition result was “inactive”. Regarding `CCCNC(=O)OC[C@@H]1O[C@H](c2ccccc2)C=C[C@@H]1Oc1ccc(OC)cc1`, the activity change, negative = inhibition is -2.83% [at 8 µM]. `CCOC(=O)C1Cn2c(nc3c(c2=O)C(C)(CC)Cc2ccccc2-3)S1` (stereo not drawn): the Potency was 6.31 µM (active). For the molecule `CCC(Sc1nncn1C)C(=O)Nc1nnc(-c2ccc(Cl)cc2)s1` (stereo not drawn), the activity change, negative = inhibition entry is “inactive”. With `Cn1c(C(=O)NCCN2CCc3ccccc3C2)cc2c(=O)[nH]c3ccccc3c21`, the activity change, negative = inhibition entry was “inactive”.

In the case of `O=NO`, the activity change, negative = inhibition entry is “inactive”. Take `CCCCC(CC)CN` (stereo not drawn): the activity change, negative = inhibition entry is “inactive”. Take `CS(=O)(=O)N1CCC2(CC1)CN(Cc1ccccc1)C2`: the activity change, negative = inhibition entry is “inactive”. As to `CC[C@]1(C)CC(=O)NC1=O`, the activity change, negative = inhibition result is “inactive”.

On to `CO[C@H]1COC(=O)[C@H](Cc2ccccc2)NC(=O)C/C=C\[C@@H](C)[C@H](OC)COC(=O)C/C=C\[C@@H]1C`, for which the activity change, negative = inhibition was 30% [at 8 µM].

For `CC(=O)/C(C)=N\O`, the activity change, negative = inhibition entry was “inactive”. As for `O=P(c1cccs1)(c1cccs1)c1cccs1`, the activity change, negative = inhibition result was “inactive”. Take `CCCn1c(C)nc2c(NCCCCN(CC)CC)nc(C)nc21`: the activity change, negative = inhibition result is “inactive”. The same measure, in the same setting: as for `CCCCCCN(C(=O)CCCCCN1C(=O)NC(c2ccc(C(F)(F)F)cc2)C(C(=O)OCc2ccccc2)=C1C)C(C(=O)NCCCC)c1ccc(OCC(=O)OC)c(C(=O)OC)c1` (stereo not drawn), the entry is “inactive”. Turning to `CCOC(=O)N1CCC(NC(=O)COc2cc(=O)n(C)c3ccccc23)CC1`, the activity change, negative = inhibition result was “inactive”. For the molecule `O=C(COc1ccccc1Cl)Nn1cnnc1`, the activity change, negative = inhibition result is “inactive”. For the molecule `CO[C@H]1COC(=O)C/C=C\[C@H](C)COC(=O)[C@@H](OCc2ccccc2)/C=C\[C@@H]1C`, the activity change, negative = inhibition was -13% [at 1.6 µM].

Take `Cc1cc(N2CCCCC2)nc2ccc(Cc3ccc4nc(N5CCCCC5)cc(C)c4c3)cc12`: the activity change, negative = inhibition is 3.79% [at 8 µM]. For the molecule `O=C(CSC1=Nc2ccccc2C2=NC(c3ccccc3)C(=O)N12)NCC1CCCO1` (stereo not drawn), the activity change, negative = inhibition entry was “inactive”. Turning to `C=C1c2cc(CC)ccc2NC(=O)N1c1ccc(C)cc1`, the Potency is 10 µM (active). `COc1cccc(-c2cc(NCCc3c[nH]c4ccc(OC)cc34)ncn2)c1`: the Potency was 10 µM (active). With `N[C@@H](C(=O)O)c1ccc(P(=O)(O)O)cc1`, the activity change, negative = inhibition result was “inactive”.

With `O=C(NCCc1ccc2c(c1)OCCO2)c1cc2ccccc2o1`, the Potency was 12.6 µM (active). `Cc1cccc(NC(=O)COc2ccccc2C)n1`: the activity change, negative = inhibition result was “inactive”.

Regarding `O=c1[nH]c(=O)n([C@H]2C[C@H](O)[C@H](CO)O2)cc1Br`, the activity change, negative = inhibition result is “inactive”. In the case of `COc1cc([C@H]2c3cc4c(cc3[C@@H](O[C@@H]3O[C@H]5CO[C@@H](C)O[C@]5(O)C[C@H]3O)[C@@H]3COC(=O)[C@H]23)OCO4)cc(OC)c1O`, the activity change, negative = inhibition entry was “inactive”. Regarding `CCCCCCOC(=O)NCC(O)c1ccccc1` (stereo not drawn), the activity change, negative = inhibition entry was “inactive”. For `Nc1cc(OC(=O)c2ccccc2Br)nn1S(=O)(=O)c1ccccc1`, the Potency is 10 µM (active). Regarding `CC(=O)OCC1OC(C#CCCCc2ccccc2)C=CC1OC(C)=O` (stereo not drawn), the activity change, negative = inhibition is -3.55% [at 8 µM]. Consider `O=C(Nc1ccccc1-c1nnn(CC(=O)N2CCN(c3ccccc3)CC2)n1)c1cccs1`, for which the activity change, negative = inhibition entry was “inactive”. With `CCn1c(CNC(=O)c2ccc(OC)c(OC)c2)nnc1SCC(=O)Nc1ccccc1`, the activity change, negative = inhibition entry was “inactive”. The same measure, in the same setting: as for `Cc1nc2ccccc2c(=O)n1CCCn1ccnc1`, the entry is “inactive”; as for `Cc1ccc2oc(=O)ccc2c1`, “inactive”; as for `COC(=O)[C@@]1(Cc2ccccc2)[C@H]2c3cc(C(=O)N(C)C)n(CCSCCO)c3C[C@H]2CN1C(=O)c1ccccc1`, “inactive”.
